Source: PubChem BioAssay
Active and inactive are the calls of the source.

Assays:
[1] = small molecules captured by biotinylated probe aFSTL3 – biochemical, small-molecule microarray, fluorescence 635/667, stem cell growth factor project, primary screen (AID 1064); conditions: higher = more signal;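 further: measures binding of the biotinylated anti-FSTL3 antibody to printed compounds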
[2] = binders from COS7 lysate, DM2A8 probe, primary screen, torsin A project, cell lysate, small-molecule microarray, fluorescence 635/667 (AID 1065); conditions: higher = more signal, COS7 lysate expressing mutant human TOR1A
[3] = small molecules captured by biotinylated probe aFGF2 – biochemical, small-molecule microarray, fluorescence 635/667, stem cell growth factor project, primary screen (AID 1067); conditions: higher = more signal;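 further: measures binding of biotinylated aFGF2 protein to printed compounds on slides; z-score merges feature fluorescence and signal-to-noise across triplicate slides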
[4] = small molecules captured by biotinylated probe aFGF10 – biochemical, small-molecule microarray, fluorescence 635/667, stem cell growth factor project, primary screen (AID 1071); conditions: higher = more signal;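 further: score merges 667 nm spot intensity and signal to noise from triplicate slides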
[5] = target: Neurogenic locus notch homolog protein 2 (Homo sapiens) (UniProt Q04721); assay: small molecules binding Notch2 protein – biochemical, small-molecule microarray, 635 nm fluorescence, stem cell growth factors, primary screen (AID 1073); conditions: higher = more signal
[6] = target: Pro-neuregulin-1, membrane-bound isoform (Homo sapiens) (UniProt Q02297); assay: small molecules binding neuregulin-1 protein – biochemical, small-molecule microarray, fluorescence 635/667, psychiatric disease protein project, primary screen (AID 1075); conditions: NRG1 binding, 635 nm fluorescence, higher = more signal;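 further: score combines 667 nm spot fluorescence with signal to noise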
Chain of Pro-neuregulin-1, membrane-bound isoform (Homo sapiens) (Q02297 whole entry, looked up, the tested form may be a part, canonical isoform): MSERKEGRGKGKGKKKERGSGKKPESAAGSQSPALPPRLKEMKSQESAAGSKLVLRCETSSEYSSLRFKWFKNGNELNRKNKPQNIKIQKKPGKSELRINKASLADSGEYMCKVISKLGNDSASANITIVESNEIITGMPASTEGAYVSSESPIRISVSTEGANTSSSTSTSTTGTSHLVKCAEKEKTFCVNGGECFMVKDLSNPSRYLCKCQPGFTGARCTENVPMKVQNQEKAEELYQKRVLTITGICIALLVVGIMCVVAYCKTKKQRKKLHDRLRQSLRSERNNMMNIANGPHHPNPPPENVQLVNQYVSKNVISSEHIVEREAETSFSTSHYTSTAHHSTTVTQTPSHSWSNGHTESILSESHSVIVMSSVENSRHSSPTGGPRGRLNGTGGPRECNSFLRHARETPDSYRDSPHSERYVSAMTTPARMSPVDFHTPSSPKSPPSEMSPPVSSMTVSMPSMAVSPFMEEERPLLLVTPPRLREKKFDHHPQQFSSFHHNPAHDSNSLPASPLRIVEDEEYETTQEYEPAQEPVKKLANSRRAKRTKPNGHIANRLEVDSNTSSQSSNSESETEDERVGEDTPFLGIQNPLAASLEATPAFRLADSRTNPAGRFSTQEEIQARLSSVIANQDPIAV

[7] = test system: Neuregulin-1 EGF-like domain; assay: small molecules binding NRG1 EGF domain – biochemical, small-molecule microarray, 635 nm fluorescence, primary screen (AID 1081); conditions: higher = more signal;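 further: binding of the protein to compounds printed on small-molecule microarray slides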
[8] = FRG1 expression reporter modulators in myotubes – cell-based, C2C12 myotubes, firefly/Renilla luciferase, luminescence, FRG1 inhibition for FSHD, primary screen (AID 1084); conditions: FRG1 promoter luciferase, higher = more signal, called active from +8 up or from −8 down
[9] = small molecules captured by biotinylated probe aFST – biochemical, small-molecule microarray, fluorescence 635/667, stem cell growth factor project, primary screen (AID 1086); conditions: higher = more signal;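 further: score merges 667 nm fluorescence with signal-to-noise of each printed compound spot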
[10] = binders of probe aHhip on microarray, primary screen, stem cell growth factor project, biochemical, small-molecule microarray, fluorescence 635/667 (AID 1087); conditions: higher = more signal;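 further: score merges spot fluorescence at 667nm with spot signal to noise ratio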
[11] = test system: PRMT1 (protein arginine N-methyltransferase 1); assay: small molecules binding arginine methyltransferase PRMT1 – biochemical, small-molecule microarray, 635 nm fluorescence, primary screen (AID 1088); conditions: higher = more signal;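 further: binding of Prmt1 protein to compounds spotted on small-molecule microarray slides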
[12] = growth effects on S. cerevisiae YJM789 – YJM789 clinical isolate, OD600, 24 h, basal, primary screen (AID 1089); conditions: higher = more signal, called active from +8 up or from −8 down;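 further: growth of clinical yeast isolate S. cerevisiae YJM 789 seeded 1000 cells per well; test concentration not given here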
[13] = S. pombe growth modifiers, basal conditions – strain 972, OD600, 24 h, no modulator, primary screen (AID 1090);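 further: basal condition with compound alone and no growth modifier present; test concentration not given here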; conditions: S. pombe 972 growth, higher = more signal, called active from +8 up or from −8 down
[14] = budding yeast growth modifiers under rapamycin – strain BY4716, OD600, 96 h, primary screen (AID 1091); further: test concentration not given here; conditions: S. cerevisiae BY4716 + rapamycin, higher = more signal, called active from +8 up or from −8 down
[15] = target: Torsin-1A-interacting protein 2 (Homo sapiens) (UniProt Q8NFQ8); assay: small molecules binding lysate-expressed LULL1 – cell lysate, human LULL1 lysate, 635/667 nm fluorescence, primary screen (AID 1092); conditions: small-molecule microarray, hLULL1 lysate binding, 635 nm fluorescence; higher = more signal;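 further: probe is lysate of COS7 cells overexpressing human LULL1; score merges per-feature 667 nm fluorescence with signal-to-noise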
Chain of Torsin-1A-interacting protein 2 (Homo sapiens) (Q8NFQ8 whole entry, looked up): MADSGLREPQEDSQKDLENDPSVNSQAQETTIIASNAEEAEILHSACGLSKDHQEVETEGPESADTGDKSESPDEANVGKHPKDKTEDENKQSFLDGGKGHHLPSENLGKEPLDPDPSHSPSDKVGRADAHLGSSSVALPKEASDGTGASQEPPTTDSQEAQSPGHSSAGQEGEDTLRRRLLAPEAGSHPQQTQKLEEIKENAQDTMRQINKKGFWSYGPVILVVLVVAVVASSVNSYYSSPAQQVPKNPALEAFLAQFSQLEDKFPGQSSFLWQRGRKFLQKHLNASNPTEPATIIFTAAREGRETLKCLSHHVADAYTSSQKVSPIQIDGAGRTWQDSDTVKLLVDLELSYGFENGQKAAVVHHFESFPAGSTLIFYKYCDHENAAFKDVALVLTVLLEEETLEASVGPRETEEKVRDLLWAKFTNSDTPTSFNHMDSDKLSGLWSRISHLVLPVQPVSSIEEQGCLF

[16] = optical density change of DRC41 E. coli – strain DRC41, OD650, 24 h, E. coli filamentation project, primary screen (AID 1093);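 further: MC1000 strain lacking acrAB efflux and sulA so SOS filamentation is blocked; test concentration not given here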; conditions: E. coli DRC41 growth, higher = more signal, called active from +8 up or from −8 down
[17] = probe aLefty2 binding to arrayed compounds – biochemical, biotinylated probe, 635/667 nm fluorescence, primary screen (AID 1094); conditions: small-molecule microarray, higher = more signal;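 further: score merges spot fluorescence near 667 nm with spot signal-to-noise ratio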
[18] = test system: Noggin (protein binding on small-molecule microarray); assay: small molecules binding Noggin protein – biochemical, 635/667 nm fluorescence, primary screen (AID 1095); conditions: 635 nm fluorescence, higher = more signal;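 further: score merges 667 nm feature fluorescence with signal to noise over triplicate slides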
[19] = target: Neurogenic locus notch homolog protein 3 (Homo sapiens) (UniProt Q9UM47); assay: small molecules binding NOTCH3 protein – biochemical, 635/667 nm fluorescence, primary screen (AID 1096); conditions: small-molecule microarray, 635 nm fluorescence, higher = more signal
Chain of Neurogenic locus notch homolog protein 3 (Homo sapiens) (Q9UM47 whole entry, looked up): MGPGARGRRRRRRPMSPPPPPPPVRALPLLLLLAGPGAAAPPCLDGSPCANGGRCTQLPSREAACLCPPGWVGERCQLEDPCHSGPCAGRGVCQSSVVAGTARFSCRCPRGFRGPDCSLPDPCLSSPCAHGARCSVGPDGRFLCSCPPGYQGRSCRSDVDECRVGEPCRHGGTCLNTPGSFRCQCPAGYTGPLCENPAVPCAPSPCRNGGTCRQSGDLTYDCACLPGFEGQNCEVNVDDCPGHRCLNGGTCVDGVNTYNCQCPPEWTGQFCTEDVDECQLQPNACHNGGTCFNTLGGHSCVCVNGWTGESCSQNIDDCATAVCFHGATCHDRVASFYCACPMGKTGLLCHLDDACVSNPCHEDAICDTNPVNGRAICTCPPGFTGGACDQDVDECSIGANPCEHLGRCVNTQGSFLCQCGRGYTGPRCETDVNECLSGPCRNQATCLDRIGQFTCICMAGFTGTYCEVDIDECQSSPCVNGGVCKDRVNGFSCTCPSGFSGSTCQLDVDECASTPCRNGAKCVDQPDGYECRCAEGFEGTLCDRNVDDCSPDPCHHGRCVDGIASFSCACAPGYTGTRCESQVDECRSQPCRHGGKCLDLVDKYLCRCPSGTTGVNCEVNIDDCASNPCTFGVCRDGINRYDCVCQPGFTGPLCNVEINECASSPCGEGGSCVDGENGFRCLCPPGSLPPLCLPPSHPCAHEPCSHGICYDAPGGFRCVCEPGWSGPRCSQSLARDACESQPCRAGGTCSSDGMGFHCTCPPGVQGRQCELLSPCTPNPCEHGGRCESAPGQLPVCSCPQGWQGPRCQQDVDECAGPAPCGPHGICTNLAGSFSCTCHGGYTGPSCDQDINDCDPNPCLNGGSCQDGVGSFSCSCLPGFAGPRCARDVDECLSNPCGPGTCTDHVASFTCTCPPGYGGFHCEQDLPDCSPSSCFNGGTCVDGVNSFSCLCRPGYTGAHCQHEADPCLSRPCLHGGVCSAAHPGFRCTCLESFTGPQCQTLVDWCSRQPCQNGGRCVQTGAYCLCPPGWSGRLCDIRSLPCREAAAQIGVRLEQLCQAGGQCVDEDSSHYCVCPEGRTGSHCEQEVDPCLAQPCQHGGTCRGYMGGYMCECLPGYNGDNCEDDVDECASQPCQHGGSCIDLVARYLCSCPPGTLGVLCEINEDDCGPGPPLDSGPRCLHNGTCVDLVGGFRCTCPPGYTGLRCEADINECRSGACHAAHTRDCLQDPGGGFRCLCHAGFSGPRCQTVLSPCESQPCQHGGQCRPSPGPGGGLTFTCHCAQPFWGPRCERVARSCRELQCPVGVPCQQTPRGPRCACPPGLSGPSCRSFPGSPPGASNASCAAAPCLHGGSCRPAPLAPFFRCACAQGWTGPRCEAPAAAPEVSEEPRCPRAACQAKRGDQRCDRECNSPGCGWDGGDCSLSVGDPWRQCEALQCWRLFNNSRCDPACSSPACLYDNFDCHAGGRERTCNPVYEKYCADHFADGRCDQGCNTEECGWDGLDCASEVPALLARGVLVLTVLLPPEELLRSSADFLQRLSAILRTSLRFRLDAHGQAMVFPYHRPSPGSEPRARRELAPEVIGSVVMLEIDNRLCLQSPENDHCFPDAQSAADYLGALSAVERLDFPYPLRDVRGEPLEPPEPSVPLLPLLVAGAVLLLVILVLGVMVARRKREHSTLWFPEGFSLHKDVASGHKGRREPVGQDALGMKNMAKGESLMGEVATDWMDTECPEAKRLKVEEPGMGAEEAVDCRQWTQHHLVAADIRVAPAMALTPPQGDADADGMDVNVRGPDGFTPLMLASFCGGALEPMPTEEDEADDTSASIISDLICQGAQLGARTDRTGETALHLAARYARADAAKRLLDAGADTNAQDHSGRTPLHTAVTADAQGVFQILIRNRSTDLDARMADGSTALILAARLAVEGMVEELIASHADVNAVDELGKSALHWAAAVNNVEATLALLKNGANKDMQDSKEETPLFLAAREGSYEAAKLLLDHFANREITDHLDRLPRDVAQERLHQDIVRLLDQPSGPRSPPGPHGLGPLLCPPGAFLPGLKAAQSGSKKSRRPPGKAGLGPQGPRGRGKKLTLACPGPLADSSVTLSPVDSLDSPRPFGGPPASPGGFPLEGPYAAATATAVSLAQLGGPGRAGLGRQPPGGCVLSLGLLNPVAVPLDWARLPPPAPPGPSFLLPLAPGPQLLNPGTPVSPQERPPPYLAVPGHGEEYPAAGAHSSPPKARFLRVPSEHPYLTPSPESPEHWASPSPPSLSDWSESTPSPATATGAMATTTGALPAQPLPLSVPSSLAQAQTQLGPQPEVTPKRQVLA

[20] = probe aEGFR binding to arrayed compounds – biochemical, biotinylated probe, 635/667 nm fluorescence, primary screen (AID 1097); conditions: small-molecule microarray, higher = more signal;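 further: probe is a biotinylated anti-EGFR antibody binding compounds printed on slides; score combines fluorescence near 667 nm and signal to noise of each spot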

Row | Structure (SMILES) | composite z-score [1] | composite z-score [2] | composite z-score [3] | composite z-score [4] | composite z-score [5] | composite z-score [6] | composite z-score [7] | z-score [8] | composite z-score [9] | composite z-score [10] | composite z-score [11] | z-score [12] | z-score [13] | z-score [14] | composite z-score [15] | z-score [16] | composite z-score [17] | composite z-score [18] | composite z-score [19] | composite z-score [20]
1 | C=C(C(=O)CC[C@H](OC(C)=O)c1ccc(CO)o1)C(C)C | -0.466 | 0.615 | -0.189 | 0.122 | -1.28 | -0.116 | 0.388 | -0.629 (inactive) | -0.393 | 0.0596 | 0.966 | 1.01 (inactive) | -0.344 (inactive) | -0.454 (inactive) | 0.468 | 1.44 (inactive) | -0.127 | 0.512 | -0.654 | -0.181
2 | [N-]=[N+]=Nc1ccccc1[C@H]1OC(c2ccc(OCCCO)cc2)=N[C@@]1(Cc1ccccc1)C(N)=O | 1.28 | 1.6 | 0.317 | 0.988 | 1.42 | 1.14 | 1.13 | -0.191 (inactive) | 1.42 | 0.0053 | 1.55 | 2.87 (inactive) | -1.11 (inactive) | -0.321 (inactive) | 2.62 | 1.6 (inactive) | 0.789 | 0.49 | 1.09 | 0.441
3 | CC(C)C[C@@H]1NC(=O)[C@@]23C(=O)N[C@@H](Cc4ccccc4)C2[C@H](C)[C@@]2(C)O[C@H]2C3/C=C/CC/C=C/CNC(=O)[C@@H](C)NC1=O (stereo not given in full) | -0.574 | 0.408 | -0.178 | 0.408 | 0.578 | -0.418 | 0.635 | -1.05 (inactive) | 0.17 | 0.21 | 0.118 | 0.395 (inactive) | -0.619 (inactive) | -0.697 (inactive) | -0.664 | 2.82 (inactive) | -0.19 | 1.28 | 0.71 | -0.162
4 | C=CC[C@]1(C(=O)N2CCCCC2)COC(c2ccc(OCCCO)cc2)=N1 | 0.892 | 0.586 | -0.153 | -1.44 | -1.58 | 1.05 | 0.796 | -2.05 (inactive) | -0.329 | -0.251 | 0.517 | -0.485 (inactive) | -5.08 (inactive) | -2.75 (inactive) | 2.43 | 1.16 (inactive) | 0.0499 | 0.452 | -0.904 | -0.0933
5 | COC(=O)C1=CC(CCCO)=CC(C2CC2)N(Cc2cc3c(cc2Br)OCO3)C=C1C(=O)OC (stereo not given) | 1.74 | 2.08 | -0.0656 | -0.435 | 0.728 | 2.22 | 1.3 | -0.0234 (inactive) | 0.796 | -0.0645 | 1.54 | -1.04 (inactive) | -2.22 (inactive) | -1.23 (inactive) | 3 | -0.741 (inactive) | 0.392 | -0.705 | 0.647 | 0.0821
6 | O=C(NC1CC1)[C@@H]1c2ccccc2C(=O)N(Cc2ccccc2C(F)(F)F)[C@H]1c1ccc(CO)cc1 | -0.432 | 0.436 | -0.116 | 0.39 | 0.693 | 0.988 | 1.26 | -1.64 (inactive) | 0.336 | -0.226 | 1.57 | -0.541 (inactive) | -1.77 (inactive) | -0.731 (inactive) | 2.27 | 1 (inactive) | -0.15 | 0.458 | 1.13 | -0.039
7 | COc1ccc([Si](C)(C)[C@H]2[C@H](CC(=O)N(CCO)Cc3ccccc3)O[C@@]3(C(=O)N(Cc4cccc(N5C(=O)COc6ccccc65)c4)c4ccccc43)[C@@H]2C)cc1 | 1.54 | 0.347 | -0.106 | 0.585 | 0.703 | 1.11 | 1.27 | -1.84 (inactive) | -0.103 | 0.245 | 1.44 | 2.21 (inactive) | 0.272 (inactive) | 3.48 (inactive) | 2.13 | 2.09 (inactive) | -0.0846 | 0.97 | 0.496 | 0.0927
8 | CC(C)(C)OC(=O)CC[C@@]12N=C(c3ccc(OCCCO)cc3)O[C@@H]1c1ccccc1N(Cc1ccccc1)C2=O | 0.96 | 0.842 | -0.0481 | -0.422 | 0.246 | 0.778 | 1.21 | -3.31 (inactive) | 0.439 | -0.0645 | 1.32 | 0.0492 (inactive) | -1.2 (inactive) | 3.98 (inactive) | 3.26 | 1.55 (inactive) | 0.0622 | 0.753 | 1.05 | -0.0497
9 | C=C(COC)C(=O)CC[C@@H](OC(=O)c1ccccc1-c1ccccc1C(=O)O)c1cccc(OCCO)c1 | -0.124 | 0.098 | -0.14 | 0.457 | -0.66 | 0.691 | 0.137 | 0.658 (inactive) | -0.0665 | -0.0645 | 0.437 | 0.586 (inactive) | -1.51 (inactive) | -0.409 (inactive) | 0.132 | 0.826 (inactive) | -0.183 | 0.518 | -0.338 | -0.173
